# Measurements from the supplement of paper PMC8728848.
# The entries come from a sample that favours the strongest signals as a whole.
# B1: DC-Sign (Homo sapiens), Q9NNX6 (protein)
# chain: MSDSKEPRLQQLGLLEEEQLRGLGFRQTRGYKSLAGCLGHGPLVLQLLSFTLLAGLLVQVSKVPSSISQEQSRQDAIYQNLTQLKAAVGELSEKSKLQEIYQELTQLKAAVGELPEKSKLQEIYQELTRLKAAVGELPEKSKLQEIYQELTWLKAAVGELPEKSKMQEIYQELTRLKAAVGELPEKSKQQEIYQELTRLKAAVGELPEKSKQQEIYQELTRLKAAVGELPEKSKQQEIYQELTQLKAAVERLCHPCPWEWTFFQGNCYFMSNSQRNWHDSITACKEVGAQLVVIKSAEEQNFLQLQSSRSNRFTWMGLSDLNQEGTWQWVDGSPLLPSFKQYWNRGEPNNVGEEDCAEFSGNGWNDDKCNLAKFWICKKSAASCSRDEEQFLSPAPATPNPPPA
# Legend:
# Test in all cases: glycan array binding signal (z-score within array); higher = stronger binding
# Conditions in all cases: glycan notation: IUPAC condensed, linker removed
# [1] = target: Fuc(a1-2)Gal(b1-3)GalNAc(a1-3)[Fuc(a1-2)]Gal(b1-4)GlcNAc
# Method in brief: (§1)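 Glycan array data came from 3228 arrays in the Consortium for Functional Glycomics database, and only arrays with an available protein sequence were kept. Glycan names were put into IUPAC-condensed notation, and columns mapping to the same glycan were averaged. The binding signal is a within-array Z-score, averaged across arrays of one protein sequence run at different concentrations or buffers and across linkers. A negative Z-score can be read as non-binding.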
# [2] = target: Fuc(a1-2)Gal(b1-4)GlcNAc(b1-2)Man(a1-3)[Fuc(a1-2)Gal(b1-4)GlcNAc(b1-2)Man(a1-6)]Man(b1-4)GlcNAc(b1-4)[Fuc(a1-6)]GlcNAc
# Method in brief: as §1
# [3] = target: Fuc(a1-2)Gal(b1-4)[Fuc(a1-3)]GlcNAc(b1-2)Man(a1-3)[Fuc(a1-2)Gal(b1-4)[Fuc(a1-3)]GlcNAc(b1-2)Man(a1-6)]Man(b1-4)GlcNAc(b1-4)[Fuc(a1-6)]GlcNAc
# Method in brief: as §1
# [4] = target: Fuc(a1-2)Gal(b1-4)[Fuc(a1-3)]GlcNAc(b1-3)Gal(b1-4)[Fuc(a1-3)]GlcNAc
# Method in brief: as §1
# [5] = target: Fuc(a1-2)Gal(b1-4)[Fuc(a1-3)]GlcNAc(b1-3)Gal(b1-4)[Fuc(a1-3)]GlcNAc(b1-3)Gal(b1-4)[Fuc(a1-3)]GlcNAc
# Method in brief: as §1
# [6] = target: Fuc(a1-2)Gal(b1-4)[Fuc(a1-3)]GlcNAc(b1-3)[Neu5Ac(a2-6)Gal(b1-4)GlcNAc(b1-6)]Gal(b1-4)Glc
# Method in brief: as §1
# [7] = target: Fuc(a1-2)[Gal(a1-3)]Gal
# Method in brief: as §1
# [8] = target: Fuc(a1-2)[Gal(a1-3)]Gal(b1-3)GlcNAc
# Method in brief: as §1
# [9] = target: Fuc(a1-2)[Gal(a1-3)]Gal(b1-3)GlcNAc(b1-3)GalNAc
# Method in brief: as §1
# [10] = target: Fuc(a1-2)[Gal(a1-3)]Gal(b1-4)[Fuc(a1-3)]GlcNAc(b1-3)GalNAc
# Method in brief: as §1
# [11] = target: Fuc(a1-2)[GalNAc(a1-3)]Gal(b1-3)GalNAc(a1-3)[Fuc(a1-2)]Gal(b1-4)GlcNAc
# Method in brief: as §1
# [12] = target: Fuc(a1-2)[GalNAc(a1-3)]Gal(b1-3)GlcNAc
# Method in brief: as §1
# [13] = target: Fuc(a1-2)[GalNAc(a1-3)]Gal(b1-4)GlcNAc(b1-3)Gal(b1-4)GlcNAc(b1-3)Gal(b1-4)GlcNAc
# Method in brief: as §1
# [14] = target: Fuc(a1-2)[GalNAc(a1-3)]Gal(b1-4)GlcNAc(b1-3)[Fuc(a1-2)[GalNAc(a1-3)]Gal(b1-4)GlcNAc(b1-6)]GalNAc
# Method in brief: as §1
# [15] = target: Fuc(a1-3)[Gal(b1-4)]GlcNAc(b1-3)Gal(b1-3)[Fuc(a1-4)]GlcNAc
# Method in brief: as §1
# [16] = target: Fuc(a1-3)[Gal(b1-4)]GlcNAc(b1-3)Gal(b1-4)[Fuc(a1-3)]GlcNAc
# Method in brief: as §1
# [17] = target: Fuc(a1-3)[Gal(b1-4)]GlcNAc(b1-3)Gal(b1-4)[Fuc(a1-3)]GlcNAc(b1-3)Gal(b1-4)[Fuc(a1-3)]GlcNAc
# Method in brief: as §1
# [18] = target: Fuc(a1-3)[Gal3S(b1-4)]GlcNAc6S
# Method in brief: as §1
# [19] = target: Fuc(a1-3)[GalNAc(b1-4)]GlcNAc6S
# Method in brief: as §1
# [20] = target: Gal(a1-3)Gal(b1-4)Glc
# Method in brief: as §1
# [21] = target: Gal(a1-3)Gal(b1-4)[Fuc(a1-3)]GlcNAc(b1-2)Man(a1-3)[Gal(a1-3)Gal(b1-4)[Fuc(a1-3)]GlcNAc(b1-2)Man(a1-6)]Man(b1-4)GlcNAc(b1-4)GlcNAc
# Method in brief: as §1
# [22] = target: Gal(a1-4)Gal(b1-3)GlcNAc(b1-2)Man(a1-3)[Gal(a1-4)Gal(b1-3)GlcNAc(b1-2)Man(a1-6)]Man(b1-4)GlcNAc(b1-4)GlcNAc
# Method in brief: as §1
# [23] = target: Gal(b1-3)GlcNAc(b1-3)Gal(b1-3)GlcNAc
# Method in brief: as §1
# [24] = target: Gal(b1-3)[Fuc(a1-4)]GlcNAc(b1-3)Gal(b1-3)[Fuc(a1-4)]GlcNAc
# Method in brief: as §1
# [25] = target: Gal(b1-4)GlcNAc(b1-2)[Gal(b1-4)GlcNAc(b1-6)]Man(a1-6)[GlcNAc(b1-4)][Gal(b1-4)GlcNAc(b1-2)Man(a1-3)]Man(b1-4)GlcNAc(b1-4)GlcNAc
# Method in brief: as §1
# [26] = target: Gal(b1-4)GlcNAc(b1-3)Gal(b1-4)GlcNAc(b1-2)[Gal(b1-4)GlcNAc(b1-3)Gal(b1-4)GlcNAc(b1-6)]Man(a1-6)[Gal(b1-4)GlcNAc(b1-3)Gal(b1-4)GlcNAc(b1-2)Man(a1-3)]Man(b1-4)GlcNAc(b1-4)GlcNAc
# Method in brief: as §1
# [27] = target: Gal(b1-4)GlcNAc(b1-3)Gal(b1-4)GlcNAc(b1-3)Gal(b1-4)GlcNAc(b1-2)Man(a1-3)[Gal(b1-4)GlcNAc(b1-3)Gal(b1-4)GlcNAc(b1-3)Gal(b1-4)GlcNAc(b1-2)Man(a1-6)]Man(b1-4)GlcNAc(b1-4)[Fuc(a1-6)]GlcNAc
# Method in brief: as §1
# [28] = target: Gal(b1-4)GlcNAc(b1-3)Gal(b1-4)GlcNAc(b1-3)[Gal(b1-4)GlcNAc(b1-3)Gal(b1-4)GlcNAc(b1-6)]GalNAc
# Method in brief: as §1
# [29] = target: Gal(b1-4)GlcNAc(b1-3)Gal(b1-4)GlcNAc(b1-6)[Gal(b1-3)]GalNAc
# Method in brief: as §1
# [30] = target: Gal3S(b1-3)GlcNAc
# Method in brief: as §1
binder,measurement,setting,value
B1,glycan array binding signal (z-score),[1],-0.14
same,glycan array binding signal (z-score),[2],-0.182
same,glycan array binding signal (z-score),[3],9.49
same,glycan array binding signal (z-score),[4],12.6
same,glycan array binding signal (z-score),[5],6.53
same,glycan array binding signal (z-score),[6],-0.045
same,glycan array binding signal (z-score),[7],0.684
same,glycan array binding signal (z-score),[8],-0.126
same,glycan array binding signal (z-score),[9],-0.189
same,glycan array binding signal (z-score),[10],-0.164
same,glycan array binding signal (z-score),[11],-0.193
same,glycan array binding signal (z-score),[12],-0.122
same,glycan array binding signal (z-score),[13],-0.15
same,glycan array binding signal (z-score),[14],-0.189
same,glycan array binding signal (z-score),[15],5.28
same,glycan array binding signal (z-score),[16],2.48
same,glycan array binding signal (z-score),[17],8.36
same,glycan array binding signal (z-score),[18],-0.13
same,glycan array binding signal (z-score),[19],1.43
same,glycan array binding signal (z-score),[20],-0.198
same,glycan array binding signal (z-score),[21],-0.165
same,glycan array binding signal (z-score),[22],-0.131
same,glycan array binding signal (z-score),[23],-0.156
same,glycan array binding signal (z-score),[24],2.51
same,glycan array binding signal (z-score),[25],-0.187
same,glycan array binding signal (z-score),[26],0.026
same,glycan array binding signal (z-score),[27],-0.137
same,glycan array binding signal (z-score),[28],-0.146
same,glycan array binding signal (z-score),[29],-0.097
same,glycan array binding signal (z-score),[30],-0.136
